Hits are enriched below; roughly 3.3% of the tested compounds scored in any of these assays.
M18AAP inhibitor: PfM18AAP enzyme inhibition; recombinant PfM18AAP, H-Glu-NHMec fluorogenic cleavage; inhibition, % at 7.35 µM; actives 1.2% (n = 290,000); AID 1822;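 active = inhibition above the campaign mean inhibition over all tested compounds plus 3 SD, cut at about 28% in these data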
UHRF1 binding: blocks human UHRF1 binding to methylated DNA; Q96T88; UHRF1 binding to methylated oligo, TR-FRET; inhibition, % at 4.4 µM; actives 0.75% (n = 370,000); AID 687016; in the data active = inhibition above about 21%;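 note: UHRF1 SRA domain binding a hemimethylated CpG hairpin DNA probe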
Target sequence (Q96T88 whole entry, looked up, the tested form may be a part): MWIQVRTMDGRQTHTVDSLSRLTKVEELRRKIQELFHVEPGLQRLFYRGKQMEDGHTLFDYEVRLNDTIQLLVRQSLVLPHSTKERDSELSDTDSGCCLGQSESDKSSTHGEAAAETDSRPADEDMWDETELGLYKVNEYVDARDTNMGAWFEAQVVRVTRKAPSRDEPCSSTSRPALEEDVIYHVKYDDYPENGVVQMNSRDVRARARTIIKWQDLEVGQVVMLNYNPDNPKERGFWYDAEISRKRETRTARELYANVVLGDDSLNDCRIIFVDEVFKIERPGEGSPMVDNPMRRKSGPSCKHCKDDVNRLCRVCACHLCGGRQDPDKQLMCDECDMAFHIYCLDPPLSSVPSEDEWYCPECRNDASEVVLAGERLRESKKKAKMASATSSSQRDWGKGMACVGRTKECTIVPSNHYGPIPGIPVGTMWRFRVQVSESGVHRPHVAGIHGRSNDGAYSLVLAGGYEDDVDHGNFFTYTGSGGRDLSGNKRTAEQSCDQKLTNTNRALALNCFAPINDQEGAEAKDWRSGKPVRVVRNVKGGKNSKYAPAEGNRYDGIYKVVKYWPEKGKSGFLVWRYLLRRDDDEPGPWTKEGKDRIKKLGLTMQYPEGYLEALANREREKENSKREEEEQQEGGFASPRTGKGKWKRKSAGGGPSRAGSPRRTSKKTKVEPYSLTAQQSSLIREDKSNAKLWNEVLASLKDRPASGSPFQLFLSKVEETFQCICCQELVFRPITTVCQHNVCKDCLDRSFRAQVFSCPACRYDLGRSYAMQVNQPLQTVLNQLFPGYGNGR
PfG6PD inh: PfG6PD (Plasmodium falciparum) enzyme inhibition; PfGluPho enzyme, NADPH resazurin-diaphorase fluorescence; inhibition, % at 20 µM; actives 0.78% (n = 350,000);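 active = inhibition reaching at least a set limit at 20 µM in the primary screen, cut at about 59% in these data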
PRMT1 inh: blocks human protein arginine methyltransferase 1; inhibition, % at 2.79 µM; actives 1.3% (n = 370,000); recombinant PRMT1, activity-based probe fluorescence polarization; AID 652257;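 active = inhibition above about 21% made by adding two undisclosed values, limit read from the data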
MBD2 DNA inh: inhibitors of human MBD2 binding to methylated oligonucleotide; actives 0.31% (n = 370,000); AID 686964; inhibition, % at 4.4 µM; Q9UBB5; TR-FRET; in the data active = inhibition above about 13%
PRMT1 confirm: PRMT1 (human) inhibition, FP confirmation | shares compounds with PRMT1 inh | recombinant His-PRMT1, activity-based probe fluorescence polarization | inhibition, % at 2.79 µM | actives 42% (n = 3,300);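 active = mean inhibition across replicates above the hit cutoff derived for the earlier primary screen, cut at about 22% in these data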
Hits are given with their value; – = inactive; · = no result given; ! = not confirmed by another sample.

SMILES	M18AAP inhibitor	UHRF1 binding	PfG6PD inh	PRMT1 inh	MBD2 DNA inh	PRMT1 confirm
CC(=O)Cn1cnc2c(sc3nc(C)cc(C)c32)c1=O	–	–	–	–	–	·
Cc1cc(=O)[nH]c(SCC(=O)N2CCCc3ccccc32)n1	–	–	–	–	–	·
Cc1cccc(S(=O)(=O)C(C#N)c2nc3ccccc3nc2N2CCCC2)c1 (stereo not drawn)	–	–	–	25	–	–
CCCCCCc1nnc(NC(=O)c2ccco2)s1	–	–	–	–	–	·
COC1=CC(=O)C=C(OC)C1=O	·	–	125	56	–	54
O=C(/C=C/c1ccc([N+](=O)[O-])cc1)N(c1ccccn1)C1CCCCC1	43	–	–	28	–	–
COc1ccc(C2CC(c3ccc(OC)cc3)n3nc(NS(C)(=O)=O)nc3N2)cc1 (stereo not drawn)	–	–	–	–	–	·
CNC(=O)c1nnsc1S(=O)c1ccc(Cl)cc1 (stereo not drawn)	–	–	–	77	–	76
CCOC(=O)C1=CN(Cc2cccc(-c3ccc(Cl)nc3)c2)S(=O)(=O)N(C)C1C (stereo not drawn)	·	–	–	–	–	·
CCC1(C)Cc2c(C#N)c(N)sc(=S)c2CO1 (stereo not drawn)	–	–	–	28	–	27
Cc1cc(=O)oc2cc(OCC(=O)OCC(=O)NCCc3ccccc3)ccc12	–	–	–	27!	–	–
CCOC(=O)C1CCCN(C(=O)c2ccc(CS(=O)(=O)c3ccc(C)cc3)o2)C1 (stereo not drawn)	–	·	–	·	·	·
COc1ccc(-c2csc(NNC3=NCCCCC3)n2)cc1	–	–	–	38	–	32
COc1cc(OC)cc(C(=O)NC(=S)NNC(=O)Cc2cccs2)c1	–	–	–	28	–	–
C[C@H](O)[C@@H]1CN2CCc3c([nH]c4c(-c5ccccc5)cccc34)[C@@H]2C[C@@H]1N(C)CC1CCCCC1	·	–	·	–	–	·
CCC(=O)Oc1ccc2c(c1)O/C(=C\c1ccco1)C2=O	–	–	–	63	–	–
Cc1cccc(-c2nnc(SCC(=O)Nc3ccc(-c4nc5ccc(C)cc5s4)cc3)n2Cc2ccco2)c1	·	–	·	41.0	–	–
COC(=O)c1c(N2C(=O)CC(Sc3ccccc3C(=O)O)C2=O)sc2c1CCCC2 (stereo not drawn)	–	–	–	54.7	–	48.3
COC(=O)/C(=C/c1ccco1)NC(=O)c1ccc(Br)o1	–	–	–	–	–	·
Cc1ccccc1N1CCN(C2CCCN(C(=O)c3cc[n+]([O-])cc3)C2)CC1 (stereo not drawn)	–	–	–	–	–	·
CCOC(=O)c1cc(CC)sc1N1C(=O)CC(Sc2ccccc2C(=O)O)C1=O (stereo not drawn)	–	–	–	54.2	–	55.7
CCCCS(=O)(=O)N1CCCc2nc(-c3ccc(OC)cc3)ccc21	·	–	·	–	–	·
COc1ccccc1NC(CC(=O)c1ccccc1)C(=O)OCC(=O)c1ccc(C)cc1 (stereo not drawn)	–	–	–	–	–	·
O=C(O)C1Nc2c(Cl)cc(Cl)c(Cl)c2C2C=CCC12 (stereo not drawn)	–	–	–	–	–	·
COC(=O)c1cnc(NNC(=O)c2ccc([N+](=O)[O-])cc2)nc1C(F)(F)F	–	–	–	–	–	·
SMILES	M18AAP inhibitor	UHRF1 binding	PfG6PD inh	PRMT1 inh	MBD2 DNA inh	PRMT1 confirm
O=C(CSc1nccn(-c2ccc(Br)cc2)c1=O)Nc1ccccc1F	·	–	–	46	–	–
C[C@@H]1N[C@H]2N(C1=O)c1ccccc1[C@@]21C[C@@H]2C(=O)N[C@](C)(O1)c1nc3ccccc3c(=O)n12	·	–	·	–	–	·
O=C(NCc1ccccc1)c1ccc(N2CCC3(CC2)CC(c2ccccc2)=NO3)c([N+](=O)[O-])c1	–	–	–	–	–	·
Cn1c(SCC(=O)NC2CCCC2)nnc1-c1cccs1	–	–	–	–	–	·
Cc1ccccc1-c1nc2ccccc2c(=O)n1/N=C/c1ccccc1[N+](=O)[O-]	–	–	–	31	–	–
Cc1ccc(/C=C/S(=O)(=O)NCC(=O)OCC(=O)NCc2ccccc2)cc1	–	–	–	–	–	·
O=[N+]([O-])c1ccc(-c2csc3[n+]2CCS3)cc1	–	–	–	47	–	–
CC(C)(C)N1Cc2nnn(Cc3ccccc3)c2-c2cc(N3CCCCC3)ccc2S1(=O)=O	·	–	·	–	–	·
Nc1ccc2nc3c(=O)n(CCc4ccccc4)c(=O)[nH]c3nc2c1	–	–	–	136	–	123
CC(C)(C)C(=O)NCC12C=CC(O1)C1C(=O)N(c3ccccc3)C(=O)C12 (stereo not drawn)	–	–	–	80.7	–	56.0
CCCCc1ccc(S(=O)(=O)NC(=O)C2(C)CCN2C(=O)Cc2ccccc2)cc1 (stereo not drawn)	·	–	·	–	–	·
O=C(CSc1oc(-c2ccco2)nc1S(=O)(=O)c1ccc(F)cc1)NCC1CCCO1 (stereo not drawn)	–	–	–	45.5	–	–
O=C(NCc1ccc2c(c1)OCO2)c1ccc(CS(=O)(=O)c2cccc(C(F)(F)F)c2)o1	–	–	–	–	–	·
O=C(O)CCCC(=O)Nc1ccc(OCc2nc3ccccc3s2)cc1	–	–	–	26	–	–
CCCCN1CC(COCc2ccccc2)Oc2cccc(Sc3ccc(OC)c(OC)c3)c2S1(=O)=O (stereo not drawn)	·	–	·	–	–	·
Oc1ccc(-n2cccc2/C=N/n2cnnc2)cc1	–	–	–	–	–	·
Oc1c(C=Nc2cccnc2)sc2ccccc12	–	–	–	65	–	45
COc1ccc(OCC(=O)Nn2c(-c3ccc(OC)cc3)nc3ccccc3c2=O)cc1	–	–	–	–	–	·
CCOc1ccc(C(=O)CC(Sc2ccc(C)cc2)C(=O)O)cc1 (stereo not drawn)	–	–	–	29	–	54
COc1ccc(C2=CCN(C)C(=O)N2c2ccc([N+](=O)[O-])cc2)cc1	·	–	·	–	–	·
N#Cc1c(/N=C/c2cccs2)sc2c1CCC2	–	–	–	–	–	·
Cn1ccnc1Sc1cc(NCCCO)c([N+](=O)[O-])c2nonc12	–	–	–	41.7	–	26.5
CCCCn1c(N)c(Br)c(=O)[nH]c1=O	–	–	–	–	–	·
Cc1ccc(S(=O)(=O)Nc2ccc(N(C)C)cc2)cc1	–	–	–	–	–	·
S=c1nccc(-c2cccs2)[nH]1	29	–	–	49	–	22
CCOC(=O)c1ccc(N2C(=O)CC(SCC(=O)Nc3ccc(S(N)(=O)=O)cc3)C2=O)cc1 (stereo not drawn)	–	–	–	82.1	–	83.0
CC(CNS(=O)(=O)c1ccc2c(c1)CC(=O)N2C)c1ccccc1 (stereo not drawn)	–	–	–	–	–	·
CCCCNC(=O)C[C@@H]1C(=O)N2CCCC3=C2[C@@]1(C(=O)OCC)CCC3	·	–	·	–	–	·
Cc1ccc(-n2c(SCC(=O)c3ccc(O)c(O)c3)nnc2-c2ccccc2)cc1	·	–	·	–	–	·
C/C(=N\O)c1oc2ccc3c(C)cc(=O)oc3c2c1C	–	–	–	–	–	·

High-throughput results: PubChem BioAssay, several laboratories
